Rows were chosen to be rich in hits. Some 4.6% of all compounds tested hit in one or more screens of this group.
TRHR ag – agonists of human TRH receptor; actives 0.18% (n = 360,000); AID 493084; P34981; activation, % at 2 µM; TRHR cells, calcium flux fluo-8, FDSS agonist mode; note: 0% is about no effect
Target sequence (P34981 whole entry, looked up): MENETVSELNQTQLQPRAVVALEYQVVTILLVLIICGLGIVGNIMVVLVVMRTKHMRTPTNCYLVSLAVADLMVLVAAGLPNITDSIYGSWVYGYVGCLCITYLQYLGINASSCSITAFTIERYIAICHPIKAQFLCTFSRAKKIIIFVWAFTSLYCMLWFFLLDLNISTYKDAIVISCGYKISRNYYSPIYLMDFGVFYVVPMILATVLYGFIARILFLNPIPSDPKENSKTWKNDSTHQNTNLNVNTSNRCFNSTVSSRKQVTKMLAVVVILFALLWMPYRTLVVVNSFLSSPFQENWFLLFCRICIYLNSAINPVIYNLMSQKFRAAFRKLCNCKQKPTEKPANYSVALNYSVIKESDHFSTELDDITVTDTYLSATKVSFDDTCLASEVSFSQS
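TRHR-expressing cells, plated overnight in medium with 10% serum, were loaded with fluo-8 calcium dye at room temperature. After a 10 s baseline, library compound was pin-added and calcium release was recorded kinetically (ex 480/em 530) as agonist response.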
D1 agonist – agonists of human D1 dopamine receptor | activation, % at 2 µM | AID 504660 | actives 1% (n = 360,000) | P21728 | HEK293 T-REx D1 cells, calcium flux, agonist mode; note: 0% is about no effect
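Tetracycline-induced HEK293 TREx D1 cells, force-coupled to calcium signalling, were dye-loaded with a no-wash calcium kit. Compound was pin-added after a 10 s baseline. Fluorescence was read kinetically at 1 cycle/s for 180 s, with calcium rises flagged as agonism.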
D1 PAM – enhances dopamine response at the human D1 receptor | P21728 | HEK293 TREx D1 cells, calcium flux, dopamine EC20 potentiation | potentiation, % at 10 µM | actives 0.036% (n = 360,000) | AID 504651; in the data active = potentiation above about 30%; note: 0% is about no effect
D1 antagonist – human D1 dopamine receptor antagonism. HEK293 TREx D1 cells, calcium flux, dopamine EC80; hits give low values. activity change, negative = inhibition, % at 10 µM. P21728. actives 3.2% (n = 360,000); in the data active = activity change below about -30%; note: % is set by controls: 0 for no effect and ±100 for the full control effect
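Kinetic fluorescence of a calcium dye serves as the read-out. D1-expressing Hek293 Trex cells, induced overnight at 30 C, are exposed to compound for 180 s before an EC80 dopamine addition, then read 180 s further.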
TRHR enhancer – allosterically enhances the human TRH receptor; P34981; actives 0.66% (n = 360,000); enhancement, % at 2 µM; AID 493056; TRHR cells, fluo-8 calcium fluorescence, EC20 TRH enhancement; in the data active = enhancement above about 30%; note: 0% is about no effect
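Enhancer read-out: after compound pinning and an initial kinetic agonist-mode read, an EC20 of TRH (10 nM final) was injected and fluo-8 calcium signal (Ex 480/Em 530) followed at 1 s/cycle for 100 cycles in TRHR-expressing cells.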
Active calls of the source: *; x = no result given. Cut-off read from the data, not from the text of the source, unless noted: active = activation above about 30%; inactive = the rest.

SMILES	TRHR ag	D1 agonist	D1 PAM	D1 antagonist	TRHR enhancer
Cn1nnnc1Sc1ncnc2scc(-c3cccc([N+](=O)[O-])c3)c12	-2	4	1	1	-12
O=C(c1ccc(Br)cc1)N1CCCC1	0	1	-2	-2	-4
COc1ccc(OC)c(Nc2sc(C(=O)c3ccccc3)c(N)c2S(=O)(=O)c2ccccc2)c1	2	58*	-1	-25	-1
S=C(NCC1CCCO1)N1CCN(c2cccc(Cl)c2)CC1 (stereo unspecified)	0	5	5	-9	1
CCCn1c(=N)n(CC(=O)C(C)(C)C)c2ccccc21	-1	9	-9	7	31*
Cc1cc(C)c(C)c(OCCOCCNCc2ccccc2)c1	1	33*	-3	-4	3
O=C(Cc1ccc(F)cc1)N1CCN(c2ccc([N+](=O)[O-])cc2)CC1	0	13	-2	-55*	-7
Cc1cccc(N2CCN(S(=O)(=O)c3ccc(S(=O)(=O)N4CCCC4)cc3)CC2)c1C	0	3	2	-2	-6
Cc1ccc(OC(=O)C(F)(F)F)c2c1NCCC2	0	0	34*	-22	-4
CCOc1ccc(CNS(=O)(=O)c2cc(CN3C(=O)c4cccnc4C3=O)ccc2OC)cc1	-1	-1	3	-54*	2
COc1cccc(N2CCN(S(=O)(=O)c3ccc4c(c3)NC(=O)CS4)CC2)c1	0	3	-2	-32*	-4
CCN(C(=O)Cn1nc(Cc2ccncc2)c2ccccc2c1=O)c1cccc(Cl)c1	-1	0	-2	-83*	0
CC(NC(=O)c1cccc(S(=O)(=O)N2CCN(C)CC2)c1)c1ccc(Cl)cc1Cl (stereo unspecified)	0	16	-5	-45*	-8
O=S(=O)(Nc1c(Br)cc(Br)c2cccnc12)C1CC1	-3	-1	20	12	-4
Cc1cc2c(cc1S(=O)(=O)NCc1ccc(F)cc1)OCCN2C	0	0	-1	-3	22
Cc1ccc(N2CC(NC(=O)c3ccc4c(c3)OCO4)CC2=O)cc1 (stereo unspecified)	0	-5	3	x	14
O=C(NCc1ccc(F)cc1)C1CCN(S(=O)(=O)c2ccc3c(c2)CCCN3C(=O)C2CCC2)CC1	-1	0	-3	4	-9
Cc1ccc(NC(=O)CN(C)C(=O)CSc2nc3ccccc3c(=O)n2Cc2ccco2)cc1	0	3	-2	-33*	1
Cc1nn(-c2ccccc2)c(OC(=O)C(C)(C)C)c1Sc1ccccc1	0	2	1	-3	-7
CCC(=O)N1CCc2cc(S(=O)(=O)NC(C(=O)NCc3ccccc3)C(C)C)ccc21 (stereo unspecified)	0	1	-3	1	-7
CN(Cc1ccccc1F)C(=O)c1ccc(Oc2ccccc2)cc1	0	3	-9	-31*	-7
Cc1noc(C)c1COC(=O)c1cccnc1Cl	0	4	-3	-34*	-3
C=CCN(c1ccccc1Cl)S(=O)(=O)c1cccc(C(=O)NCCc2ccc(OC)cc2)c1	1	3	-8	-32*	1
CCN(c1ccc(C)cc1C)S(=O)(=O)c1nnc(NC(=O)c2ccccc2OC)s1	0	-2	-1	-24	3
CCn1c(CNc2cccc(Cl)c2)nnc1SCC(=O)OC1CCCCC1	-1	36*	-4	-43*	6
SMILES	TRHR ag	D1 agonist	D1 PAM	D1 antagonist	TRHR enhancer
CCN(CC)c1ccc(NC(=O)c2ccc(Br)o2)c(C)c1	0	35*	-9	-1	8
Cc1cc(C)cc(NC(=O)Cc2noc3ccccc23)c1	1	-1	-2	-63*	-3
COc1ccc([C@]23Cc4ccccc4C(O2)C2=C(O3)C(=O)c3ccccc3C2=O)cc1	0	1	-3	-2	7
COc1ccc2c(c1)CCc1c(C(=O)Nc3c(C)nn(Cc4ccc(C)cc4)c3C)noc1-2	-2	14	0	-18	20
CCCCc1ccc(S(=O)(=O)Nc2ccc(C)c(NS(C)(=O)=O)c2)cc1	0	23	-5	-35*	8
CCC(Sc1nc2cc(OC)c(OC)cc2c(=O)n1Cc1ccc(Cl)cc1)C(=O)NCCOC (stereo unspecified)	0	0	-2	0	-6
CC(C)CC(=O)Nc1nnc(SCc2cc(=O)n3ccccc3n2)s1	0	3	-2	4	5
COc1ccc(C(=O)c2cn(Cc3ccc(F)cc3)c3c(F)cc(F)cc3c2=O)cc1	-1	9	0	4	1
COc1cc(Cn2c(=O)sc3ccccc32)ccc1OCCC(C)C	1	18	-5	-18	-11
COc1ccc(N2C(=O)CC(Nc3cccc([N+](=O)[O-])c3)C2=O)cc1 (stereo unspecified)	0	6	-2	-33*	-6
CCOc1ccc(CNC(=O)CCCn2c(=O)c3cccn3c3ccccc32)cc1	0	1	-3	10	-1
CCOC(=O)C1CCCN(C(=O)c2cc3cc(Br)ccc3oc2=O)C1 (stereo unspecified)	-2	1	2	-26	31*
O=C(Cc1ccc([N+](=O)[O-])cc1)N/N=C/c1ccccc1F	0	5	-4	-7	-6
O=C(CCCc1ccccc1)NC1CC(=O)N(c2ccc(Cl)cc2)C1 (stereo unspecified)	0	-2	0	x	-4
C=C1CC2C(CCC3(C)C2CCC3(O)C(C)=O)C2(C)CCC(=O)C=C12 (stereo unspecified)	0	4	-2	-51*	-8
Cc1cc(C)c(S(=O)(=O)c2ccc(Cl)cc2)c(=O)[nH]1	0	2	3	4	6
CC(C)C12CN3CC(C(C)C)(CN(C1)C3c1ccc(Cl)cc1)C2=O (stereo unspecified)	0	2	-6	-4	8
Cc1ccc(C2C=C(c3ccccc3OC(F)F)Nc3ncnn32)cc1 (stereo unspecified)	0	2	8	10	-5
c1ccc(-c2cnn3c(-c4ccccc4)c(-c4ccccc4)nc3n2)cc1	173*	475*	-13	-48*	23
Cc1oc(-c2cccc(Cl)c2)nc1CN1CCC(C(=O)NCc2ccc(F)cc2)CC1	0	54*	-3	-17	3
O=C(COc1ccc([N+](=O)[O-])cc1Cl)NCC1CCCO1 (stereo unspecified)	0	2	-5	-39*	4
CC(C)c1ccc(NC(=O)CN(Cc2ccccc2)S(C)(=O)=O)cc1	0	42*	-7	-20	1
CCN(CC)CCNC(=O)c1ccc(NC(=O)c2ccc(Cl)c(S(=O)(=O)N3CCCCCC3)c2)cc1	1	3	-17	-47*	-4
CCOc1ccc2c(c1)ncn2Cc1ccccc1	-1	3	-3	-12	-13

Bioassay records: PubChem, National Center for Advancing Translational Sciences (NCATS)
